Data published in PubChem BioAssay (EPA / NIEHS).
Several values for one entry are separate records, joined by “and”; a condition that tells them apart may be missing. Equal entries are not always repeated. Some structures have more than one record in an assay (separate samples or runs), and their calls can disagree. Activity calls are given as the source filed them. The calls were made as follows: active = hit-call score of the fitted dose curve at least 0.9, where 1 is the maximum; inactive = score below 0.9.

Tests used:
[1] = read-out: Cyclin D2 (CCND2), CCND2 (gene 894); assay: LTEA_HepaRG_CCND2: Life Technologies and Expression Analysis (LTEA) Assay for Cyclin D2 (CCND2) using HepaRG (AID 2283449); settings: mRNA level, 48 h; actives raise or lower the signal;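 also: CCND2 transcript measured by TaqMan qRT-PCR and normalised to three housekeeping genes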
Outline: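 HepaRG, 48 h dosing, 8-pt half-log curve from 100 uM, 0.5% DMSO; duplicate wells. Readout: CCND2 transcript by microfluidic qRT-PCR, housekeeping-normalised; bidirectional fit vs DMSO baseline.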

[2] = read-out: Cyclin Dependent Kinase Inhibitor 1A (CDKN1A), CDKN1A (gene 1026); assay: LTEA_HepaRG_CDKN1A: Life Technologies and Expression Analysis (LTEA) Assay for Cyclin Dependent Kinase Inhibitor 1A (CDKN1A) using HepaRG (AID 2283450); settings: mRNA level, 48 h; actives raise or lower the signal
Outline: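 Expression quantified by Fluidigm qRT-PCR with ACTB, GAPDH and POLR2A normalization, fitted bidirectionally against 0.5% DMSO. Cells: HepaRG, plated 48 h then treated 48 h in serum-free induction medium, top concentration 100 uM with half-log dilutions.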

[3] = read-out: Cyclin D1 (CCND1), CCND1 (gene 595); assay: LTEA_HepaRG_CCND1: Life Technologies and Expression Analysis (LTEA) Assay for Cyclin D1 (CCND1) using HepaRG (AID 2283451); settings: mRNA level, 48 h; actives raise or lower the signal;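 as to AC50: differentiated human HepaRG liver cells in serum-free induction medium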
Outline: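 Expression of CCND1 was quantified by qRT-PCR on Fluidigm arrays using ACTB, GAPDH and POLR2A as reference genes. HepaRG cultures, plated 48 h beforehand, were dosed for 48 h at up to 100 uM (half-log, 8 points) in 0.5% DMSO.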

[4] = read-out: catalase (CAT), CAT (gene 847); assay: LTEA_HepaRG_CAT: Life Technologies and Expression Analysis (LTEA) Assay for catalase (CAT) using HepaRG (AID 2283452); settings: mRNA level, 48 h; actives raise or lower the signal
Outline: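 HepaRG cells in serum-free induction medium, 0.5% DMSO vehicle, exposed 48 h in duplicate over 8 half-log concentrations from 100 uM. CAT mRNA measured by qRT-PCR, normalized to ACTB, GAPDH, POLR2A; bidirectional fit versus DMSO.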

[5] = read-out: CFLAR gene, CFLAR (gene 8837); assay: LTEA_HepaRG_CFLAR: Life Technologies and Expression Analysis (LTEA) Assay for CFLAR gene using HepaRG (AID 2283455); settings: mRNA level, 48 h; actives raise or lower the signal
Outline: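 qRT-PCR read-out (Fluidigm/TaqMan) of CFLAR mRNA, normalized to three housekeeping genes, in differentiated human HepaRG cells after 48 h chemical exposure; 8-point half-log series from 100 uM in 0.5% DMSO; bidirectional curve fitting versus DMSO.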

[6] = read-out: Forkhead box O1 (FOXO1), FOXO1 (gene 2308); assay: LTEA_HepaRG_FOXO1: Life Technologies and Expression Analysis (LTEA) Assay for Forkhead box O1 (FOXO1) using HepaRG (AID 2283456); settings: mRNA level, 48 h; actives raise or lower the signal
Outline: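 HepaRG, 48 h exposure, 8-pt half-log series from 100 uM in 0.5% DMSO, duplicates; Fluidigm qRT-PCR mRNA, housekeeping-normalised; bidirectional fit vs DMSO baseline.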

[7] = read-out: growth arrest and DNA damage 45 (GADD45A), GADD45A (gene 1647); assay: LTEA_HepaRG_GADD45A: Life Technologies and Expression Analysis (LTEA) Assay for growth arrest and DNA damage 45 (GADD45A) using HepaRG (AID 2283458); settings: mRNA level, 48 h; actives raise or lower the signal
Outline: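 GADD45A expression was measured by TaqMan qRT-PCR against three housekeeping genes (ACTB, GAPDH, POLR2A) after 48 h treatment of HepaRG cells. Eight-point half-log series up to 100 uM in 0.5% DMSO, run in duplicate.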

[8] = read-out: Forkhead box O3 (FOXO3), FOXO3 (gene 2309); assay: LTEA_HepaRG_FOXO3: Life Technologies and Expression Analysis (LTEA) Assay for Forkhead box O3 (FOXO3) using HepaRG (AID 2283459); settings: mRNA level, 48 h; actives raise or lower the signal
Outline: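 qRT-PCR readout of FOXO3 transcript, normalized to three housekeeping genes (ACTB, GAPDH, POLR2A); gain or loss fitted against 0.5% DMSO vehicle. HepaRG cells, 48 h chemical exposure, 8-point half-log series, top 100 uM.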

[9] = read-out: ABC Transporter (ABCB1), ABCB1 (gene 5243); assay: LTEA_HepaRG_ABCB1: Life Technologies and Expression Analysis (LTEA) Assay for ABC Transporter (ABCB1) using HepaRG (AID 2283460); settings: mRNA level, 48 h; actives raise or lower the signal
Outline: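 HepaRG, 48 h exposure, 8-pt half-log series from 100 uM, 0.5% DMSO vehicle, duplicates. Readout: ABCB1 transcript by Fluidigm TaqMan qRT-PCR, housekeeping-normalized; bidirectional curve fit vs DMSO baseline.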

[10] = read-out: growth arrest and DNA damage 45 (GADD45B), GADD45B (gene 4616); assay: LTEA_HepaRG_GADD45B: Life Technologies and Expression Analysis (LTEA) Assay for growth arrest and DNA damage 45 (GADD45B) using HepaRG (AID 2283461); settings: mRNA level, 48 h; actives raise or lower the signal
Outline: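 Transcript level quantified by Fluidigm TaqMan qRT-PCR with three housekeeping genes for normalization, analyzed for up- or down-regulation against 0.5% DMSO. HepaRG cultures dosed 48 h at eight half-log concentrations up to 100 uM, duplicates.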

[11] = read-out: ABC Transporter (ABCC3), ABCC3 (gene 8714); assay: LTEA_HepaRG_ABCC3: Life Technologies and Expression Analysis (LTEA) Assay for ABC Transporter (ABCC3) using HepaRG (AID 2283462); settings: mRNA level, 48 h; actives raise or lower the signal
Outline: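 Transcript level by TaqMan qRT-PCR, normalised to three housekeeping genes, fitted in both directions relative to vehicle. Chemicals tested in duplicate at eight half-log concentrations up to 100 uM for 48 h on HepaRG cells (0.5% DMSO).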

[12] = read-out: ABC Transporter (ABCB11), ABCB11 (gene 8647); assay: LTEA_HepaRG_ABCB11: Life Technologies and Expression Analysis (LTEA) Assay for ABC Transporter (ABCB11) using HepaRG (AID 2283463); settings: mRNA level, 48 h; actives raise or lower the signal
Outline: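 HepaRG, 48 h exposure, 8-pt half-log CRC top 100 uM, 0.5% DMSO vehicle, duplicates. Readout: TaqMan qRT-PCR of ABCB11 mRNA, housekeeping-normalized (ACTB/GAPDH/POLR2A). Bidirectional fit vs DMSO baseline.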

[13] = read-out: ABC Transporter (ABCC2), ABCC2 (gene 1244); assay: LTEA_HepaRG_ABCC2: Life Technologies and Expression Analysis (LTEA) Assay for ABC Transporter (ABCC2) using HepaRG (AID 2283464); settings: mRNA level, 48 h; actives raise or lower the signal
Outline: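 Endpoint is ABCC2 transcript level from qRT-PCR, normalized to three housekeeping genes and fitted bidirectionally relative to DMSO. Human HepaRG cells received test chemical for 48 h at up to 100 uM (8 points, half-log steps, 0.5% DMSO), duplicate wells.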

[14] = read-out: Broad substrate specificity ATP-binding cassette transporter ABCG2 (Homo sapiens) (UniProt Q9UNQ0); assay: LTEA_HepaRG_ABCG2: Life Technologies and Expression Analysis (LTEA) Assay for ABC Transporter (ABCG2) using HepaRG (AID 2283465); settings: mRNA level, 48 h; actives raise or lower the signal
Outline: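 HepaRG, 48 h exposure, 8-pt half-log series from 100 uM, 0.5% DMSO vehicle, duplicates. Readout: ABCG2 transcript by qRT-PCR (Fluidigm array), housekeeping-normalized; bidirectional curve fit relative to DMSO baseline.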

[15] = read-out: ATP-citrate lyase (ACLY), ACLY (gene 47); assay: LTEA_HepaRG_ACLY: Life Technologies and Expression Analysis (LTEA) Assay for ATP-citrate lyase (ACLY) using HepaRG (AID 2283466); settings: mRNA level, 48 h; actives raise or lower the signal
Outline: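 qRT-PCR readout of ACLY transcript after 48 h chemical treatment of HepaRG cells; expression normalized to three housekeeping genes. Eight-point half-log series, highest 100 uM, 0.5% DMSO vehicle. Gain or loss fitted against DMSO baseline.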

[16] = read-out: Peroxisomal acyl-coenzyme A oxidase 1 (ACOX1) gene, ACOX1 (gene 51); assay: LTEA_HepaRG_ACOX1: Life Technologies and Expression Analysis (LTEA) Assay for Peroxisomal acyl-coenzyme A oxidase 1 (ACOX1) gene using HepaRG (AID 2283467); settings: mRNA level, 48 h; actives raise or lower the signal
Outline: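 HepaRG, 48 h chemical exposure, 8-pt half-log series from 100 uM top, 0.5% DMSO vehicle, duplicates. Readout: ACOX1 mRNA by Fluidigm qRT-PCR, housekeeping-normalized; bidirectional fit vs DMSO baseline.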

[17] = read-out: Alkaline Phosphatase, Placental (ALPP) gene, ALPP (gene 250); assay: LTEA_HepaRG_ALPP: Life Technologies and Expression Analysis (LTEA) Assay for Alkaline Phosphatase, Placental (ALPP) gene using HepaRG (AID 2283468); settings: mRNA level, 48 h; actives raise or lower the signal;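 as to AC50: differentiated human HepaRG liver cells in serum-free induction medium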
Outline: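 ALPP transcript level, measured by qRT-PCR and normalized to three housekeeping genes (ACTB, GAPDH, POLR2A), after 48 h dosing of differentiated HepaRG in serum-free induction medium. Top concentration 100 uM with half-log dilutions (8 points, 0.5% DMSO, duplicates); bidirectional fitting relative to DMSO.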

[18] = CEETOX_H295R_TESTO: CeeTox H295R High-throughput Steroidogenesis Assay for Testosterone (TESTO) (AID 2283457); settings: actives raise or lower the signal
Outline: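 Testosterone secreted into the medium over 48 h by H295R cells (maximum passage 10) was quantified by LC-MS/MS after MTBE extraction. Fitted in both directions against DMSO, with concentrations diluted until MTT viability was ≥70%.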

[19] = read-out: Cytochrome P450 (CYP1A1), CYP1A1 (gene 1543); assay: LTEA_HepaRG_CYP1A1: Life Technologies and Expression Analysis (LTEA) Assay for Cytochrome P450 (CYP1A1) using HepaRG (AID 2283454); settings: mRNA level, 48 h; actives raise or lower the signal
Outline: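 CYP1A1 transcript levels measured by Fluidigm qRT-PCR against three housekeeping genes, 48 h after chemical dosing of human HepaRG cells (highest concentration 100 uM, half-log steps, 0.5% DMSO vehicle). Gain or loss of signal fitted relative to DMSO.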

Measured: AC50

Broad substrate specificity ATP-binding cassette transporter ABCG2 (Homo sapiens), sequence (Q9UNQ0 whole entry, looked up): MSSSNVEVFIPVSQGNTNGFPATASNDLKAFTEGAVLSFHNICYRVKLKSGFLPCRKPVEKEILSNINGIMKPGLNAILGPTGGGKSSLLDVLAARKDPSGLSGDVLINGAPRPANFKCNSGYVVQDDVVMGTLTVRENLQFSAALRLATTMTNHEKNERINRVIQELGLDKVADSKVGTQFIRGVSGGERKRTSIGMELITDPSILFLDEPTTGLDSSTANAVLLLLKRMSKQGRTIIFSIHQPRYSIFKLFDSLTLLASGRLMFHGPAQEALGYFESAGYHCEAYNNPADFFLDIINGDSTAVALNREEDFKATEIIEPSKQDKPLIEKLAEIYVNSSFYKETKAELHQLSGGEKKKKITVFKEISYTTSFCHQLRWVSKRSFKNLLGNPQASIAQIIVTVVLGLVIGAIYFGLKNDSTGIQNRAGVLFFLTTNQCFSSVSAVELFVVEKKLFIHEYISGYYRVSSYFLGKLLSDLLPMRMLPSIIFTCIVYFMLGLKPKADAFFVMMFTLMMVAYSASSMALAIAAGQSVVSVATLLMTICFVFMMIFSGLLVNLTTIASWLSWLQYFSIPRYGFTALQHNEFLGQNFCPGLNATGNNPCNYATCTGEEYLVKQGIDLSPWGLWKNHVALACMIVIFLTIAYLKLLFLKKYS

C=CCC1=C(C)C(OC(=O)C2C(C=C(C)C)C2(C)C)CC1=O (configuration not stated)
active: [3] 88.2 µM | [4] 83.6 µM and 16.6 µM | [12] 64.8 µM and 79.9 µM and 19 µM | [14] 50 µM and 79.2 µM | [16] 90.9 µM | [17] 92.4 µM and 71.1 µM
inactive: [1] | [2] | [3] | [4] | [5] | [6] | [7] | [8] | [9] | [10] | [11] | [13] | [15] | [16] | [17]

N#CC(CCc1ccc(Cl)cc1)(Cn1cncn1)c1ccccc1 (configuration not stated)
active: [2] 60.9 µM | [3] 71.5 µM | [4] 54.5 µM | [6] 77.8 µM | [7] 74.7 µM | [11] 12.5 µM | [12] 72.3 µM | [13] 50 µM | [14] 50 µM | [15] 12.9 µM | [16] 34.3 µM | [17] 21.9 µM
inactive: [1] | [5] | [18] | [8] | [9] | [10]

CCNc1nc(Cl)nc(NCC)n1
active: [19] 21.4 µM
not listed: [18]
inactive: all other assays above
